Bioassay records: PubChem, The Scripps Research Institute Molecular Screening Center
TEAD-YAP inh = TEAD-YAP interaction inhibition; HEK-TIYL cells, TEAD-Gal4/YAP UAS-luciferase luminescence; inhibition, % at 9.12 µM; 1.4% of 640,000 active; in the data active = inhibition above about 32%
MITF inh = inhibitors of human MITF; AID 1259374; inhibition, % at 2.6 µM; O75030; AlphaScreen MITF homodimerization, bead proximity signal; 0.91% of 650,000 active; in the data active = inhibition above about 50%
Target sequence (O75030 whole entry, looked up): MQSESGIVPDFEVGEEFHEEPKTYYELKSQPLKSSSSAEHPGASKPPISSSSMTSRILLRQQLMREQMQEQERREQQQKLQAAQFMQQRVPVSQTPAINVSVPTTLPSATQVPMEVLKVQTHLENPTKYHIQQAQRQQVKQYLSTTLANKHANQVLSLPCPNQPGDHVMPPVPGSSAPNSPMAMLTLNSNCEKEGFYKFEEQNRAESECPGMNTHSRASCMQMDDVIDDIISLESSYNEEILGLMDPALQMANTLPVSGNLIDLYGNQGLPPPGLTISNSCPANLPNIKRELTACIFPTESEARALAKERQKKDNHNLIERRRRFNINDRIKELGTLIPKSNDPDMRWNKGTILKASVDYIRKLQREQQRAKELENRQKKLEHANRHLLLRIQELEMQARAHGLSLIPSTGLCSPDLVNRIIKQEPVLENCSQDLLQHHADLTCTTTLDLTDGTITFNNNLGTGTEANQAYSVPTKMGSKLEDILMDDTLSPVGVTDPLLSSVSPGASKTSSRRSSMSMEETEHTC
GPR151 activ = activates the human receptor GPR151 | Q8TDV0 | PathHunter beta-arrestin GPR151 cells, luminescence | activation, % at 11.2 µM | 1% of 650,000 active; in the data active = activation above about 4.9%
FBW7 act = activators of human E3 ligase FBW7; Q969H0; AlphaScreen FBW7–phospho-cyclin E peptide binding, activator screen; normalized activity (activation), % at 26.1 µM; 0.13% of 650,000 active; AID 1259310; in the data active = normalized activity above about 1.9%;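 note: purified mutant Fbw7 with reduced substrate affinity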
Large screens that a line does not name were inactive. Hits are enriched below; roughly 3.5% of the tested compounds scored in any of these assays.

COc1cccc(CC2(CO)CCCN(Cc3ccc4nsnc4c3)C2)c1 (stereo unspecified)	none
CC1=NN(c2cccc(C(=O)O)c2)C(=O)/C1=C\c1ccccc1O	MITF inh 57
CC(C(=O)NCc1ccco1)N1CCN(C)CC1 (stereo unspecified)	none
COc1ccc2c(c1)c(-c1csc(N)n1)c(C)n2C	none
COC1CC2CCC(C)C(O)(O2)C(=O)C(=O)N2CCCCC2C(=O)OC(C(C)CC2CCC(O)C(OC)C2)CC(=O)C(C)/C=C(\C)C(O)C(OC)C(=O)C(C)CC(C)/C=C/C=C/C=C/1C (stereo unspecified)	none
O=C(COc1ccc(Br)cc1Cl)Nc1ccccc1	TEAD-YAP inh 54.2
COc1ccc(CNC(=O)N2CCN(Cc3nc(-c4ccco4)cs3)CC2)cc1OC	TEAD-YAP inh 54
Cc1ccc(C(=O)N2CCCC(CCC(=O)N3CCN(c4ccccn4)CC3)C2)cc1C (stereo unspecified)	FBW7 act 3.6
COc1ccc(N=CC2=C(O)c3ccccc3C2=O)c(OC)c1	TEAD-YAP inh 69
COc1cccc(CN2CCC(C(=O)NC(C)C)CC2)c1	none
COc1cc(/C=C/C(=O)c2ccc(F)cc2)cc(OC)c1OC	none
CCOC(=O)C1CCN(C(=O)/C=C/c2ccccc2)CC1	none
CC(Nc1cccc2ccccc12)C(=O)N/N=C/c1cc([N+](=O)[O-])ccc1O (stereo unspecified)	TEAD-YAP inh 67
CCCCC(=O)N/N=C(\C)CC(=O)Nc1cccc(OC)c1	TEAD-YAP inh 43.9
COc1ccc(C2/C(=C(/O)c3ccc(F)cc3)C(=O)C(=O)N2CCCCCC(=O)O)cc1OC (stereo unspecified)	none
COc1cccc(N=C2NC(=O)/C(=C/c3ccc(OC)c(OC)c3)S2)c1	TEAD-YAP inh 48
CCc1nnc2sc(-c3ccc(NC(=O)COc4ccc(OC)cc4)cc3)nn12	none
CNC(=O)/C(C#N)=C/c1c(Oc2ccc(F)cc2)nc2c(C)cccn2c1=O	none
Cc1nc2ccccc2n1CC1CCN(CC(=O)Nc2ccc(F)cc2F)CC1	TEAD-YAP inh 55
O=C(Sc1cccc2cccnc12)N1CCOCC1	none
Cc1[nH]nc(-c2ccc(O)cc2O)c1-c1ccccc1	none
O=C(O)c1cc(=O)c(O)c2c(O)c(O)c(O)cc2c1	MITF inh 89
CCOc1ccc2c(c1)C(C)=CC(C)(C)N2S(=O)(=O)c1ccc(Br)cc1	TEAD-YAP inh 61.2
Oc1ccc(Nc2nc3nonc3nc2Nc2ccccc2)cc1	none
Cc1ccc2nc(CN3CCCCC3c3nccs3)nc(N3CCSCC3)c2c1 (stereo unspecified)	none
CC(C)Oc1ccc(C(=O)Nc2nc3ccccc3s2)cc1	TEAD-YAP inh 73
N#C/C(=C\c1ccc2c(c1)OCO2)C(=O)OCC(=O)NCC1CCCCC1	none
COc1ccc(C(=O)N2CCN(c3ccc([N+](=O)[O-])c(NCCc4ccc(OC)c(OC)c4)c3)CC2)cc1Cl	TEAD-YAP inh 59
NC(=O)c1cnn(-c2ccnc(NC(=O)Cc3ccc4c(c3)OCO4)c2)c1	TEAD-YAP inh 45
COc1ccccc1N1CCN(C(=O)COc2cccc(C)c2C)CC1	none
O=C(O)CCCN1C(=O)/C(=C\c2ccc(OC(F)F)cc2)SC1=S	TEAD-YAP inh 59
Cc1ccc(CNC(=O)CN(Cc2ccccc2)S(=O)(=O)c2ccccc2)cc1	none
CCOc1ccc(NC(=O)CSc2nc3n[nH]c(C)c3c(=N)n2-c2cccc(OC)c2)cc1	TEAD-YAP inh 33
Oc1ccccc1N1CCN(c2ncnc3sccc23)CC1	TEAD-YAP inh 56
COc1cccc(-n2c(SCC(=O)N3CCCC3)nc3n[nH]c(C)c3c2=N)c1	TEAD-YAP inh 43
CCOc1cc(C(=O)NC(C)c2ccc(CC)cc2)cc(OCC)c1OCC (stereo unspecified)	none
COCCOC(=O)c1[nH]c2c(c1C)C(=O)CC(c1cc(OC)ccc1OC)C2 (stereo unspecified)	TEAD-YAP inh 44
CCOc1ccc(NC(=O)c2cccc3ccccc23)c([N+](=O)[O-])c1	TEAD-YAP inh 43
COc1cc(Nc2nc(NCCCN3CCCC3=O)nc3c2ncn3-c2ccsc2)cc(OC)c1OC	none
N#Cc1sc(NC(=O)c2cccc(Br)c2)nc1Cl	TEAD-YAP inh 64
Cc1ccc(NC(=S)NCc2ccco2)cc1	none
O=C(Nc1cc(-c2ccccc2OCc2ccccc2)ccn1)C1CCOC1 (stereo unspecified)	TEAD-YAP inh 88.7
O=S(=O)(NCc1cccnc1)c1ccc(Cc2ccc(S(=O)(=O)NCc3cccnc3)cc2)cc1	TEAD-YAP inh 51
Cc1cc(Cl)ccc1OCC(=O)N1CCNc2cc(-c3ccncc3)cnc21	none
c1cc(-n2cnc3c(Nc4ccc(N5CCOCC5)cc4)nc(Nc4ccc(N5CCOCC5)cc4)nc32)cs1	TEAD-YAP inh 35
Fc1cc(-c2nc(Nc3ccc(-n4ccnc4)cc3)ncc2F)cc(N2CCOCC2)c1	TEAD-YAP inh 57
Cc1cccc(NC(=O)CSc2nc3ccc(N4C(=O)c5cccc6cccc(c56)C4=O)cc3s2)c1C	none
O=C(O)CCCC(=O)Nc1nc(-c2ccccc2)cs1	none
CCOc1ccc(CN2CCN(S(=O)(=O)CC)CC2)cc1	none
COc1cccc(N2CCN(C(=O)c3cnn4c(C(F)(F)F)cc(-c5ccc(OC)c(OC)c5)nc34)CC2)c1	none
CN(C)S(=O)(=O)N1CCC(Oc2cccc(C(=O)NC3CCCCC3)c2)CC1	TEAD-YAP inh 43
COc1cccc(Cn2c(NCCO)nc3c2c(=O)n(C)c(=O)n3C)c1	TEAD-YAP inh 39.5
COc1cc(NC(=O)c2cc(Cl)ccc2[N+](=O)[O-])c(OC)cc1Cl	none
COc1ccc(S(=O)(=O)Nc2cc(C)ccc2OC)cc1	TEAD-YAP inh 58
O=C(Cc1ccc(F)cc1)NCC1(c2cccs2)CCOCC1	none
O=C(NNc1ncnc2c1cnn2-c1ccc(F)cc1)c1cccs1	none
COc1ccc(C)cc1NC(=O)CCN1CCOCC1	none
Oc1cccc(/C=N/NC(=S)NCCN2CCOCC2)c1O	MITF inh 106
Cc1ccccc1N=CC1=C(O)c2ccccc2C1=O	TEAD-YAP inh 87
Fc1cccc(Nc2nc(NCC3CCCO3)c3ccccc3n2)c1 (stereo unspecified)	TEAD-YAP inh 44.6
NC(=S)N/N=C/c1cc([N+](=O)[O-])ccc1O	MITF inh 100
Cc1cc(O)c(C=O)c2c1C(=O)Oc1c(COC(=O)/C=C/C(=O)O)c(O)c(C(=O)O)c(C)c1O2	MITF inh 76
c1ccc(Nc2nc(Nc3ccncn3)nc3c2ncn3-c2ccsc2)cc1	none
CCN(c1ccccc1)c1c(-c2ccccc2)c(=O)c1=O	none
O=C(NCCCn1ccnc1)c1ccc(C#Cc2ccccc2)o1	TEAD-YAP inh 35
CCOC(=O)c1ccc(NC(=S)N(Cc2ccccc2)Cc2cccs2)cc1	none
COc1ccc(-c2csc(CN3CCN(C(=O)c4ccc(F)c(F)c4)CC3)n2)cc1	TEAD-YAP inh 49.9
Cc1cc2nn(-c3ccccc3)nc2cc1NC(=O)C(C)C	none
O=C1NC(=Nc2ccccc2)S/C1=C/c1ccc(O)c(O)c1	TEAD-YAP inh 47
